The whole screen tested about 1,200 compounds, of which about 360 (30%) were called active. How the calls were made is not given here. A selection follows. Entries that show only a call come without a potency. Potency and affinity values are given separately.
Experiment: antibacterial activity by ATP level – BacTiter-Glo luminescence, cherry-picked samples, counter-screen, dose response (AID 504843);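 further: growth measured after 8 h incubation at 30 °C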
Details: bacterial growth; series mostly up to 15 µM

SMILES	outcome
COc1ccc2nc(SCC(=O)Nc3cc(OC)c(OC)cc3C(=O)O)c(C)cc2c1	inactive
O=C(Nc1ccc(S(=O)(=O)Nc2ncccn2)cc1)c1cncc(Br)c1	inactive
Cc1ccc(S(=O)(=O)CCNC(=O)Cc2ccc(Cl)cc2)cc1	inactive
O=C(COC(=O)C12CC3CC(CC(Br)(C3)C1)C2)Nc1cccnc1Cl	inactive
Cc1ccnc(SCCn2c(N3CC(C)CC(C)C3)nc3c2c(=O)n(C)c(=O)n3C)n1 (configuration not stated)	inactive
Cc1cc(N2C(=O)c3ccc(C(=O)Nc4ccc(O)cc4C(=O)O)cc3C2=O)no1	inactive
O=C(N/N=C/C1=C(N2CCOCC2)C(=C\c2ccccc2)/CC1)Nc1ccccc1	inactive
COc1cccc(C2C(C(=O)OC(C)C)=C(C)Nc3ncnn32)c1 (configuration not stated)	inactive
Cc1csc(NC(=O)c2c(-c3c(Cl)cccc3Cl)noc2C)n1	inactive
COc1ccc(Nc2nc3ccccc3nc2-n2nc(C)cc2C)cc1	inactive
COc1cc(OC)c2c(C)cc(=O)oc2c1	inactive
COc1cccc(-n2c(SCc3ccccn3)nc3c(c2=O)SCC3)c1	inactive
COc1ccc(NC(=O)c2ccccc2[N+](=O)[O-])cc1OC	inactive
CCN(CC)CCCn1c(C)cc2c(c1=O)C(c1cccc(Cl)c1)C(C#N)=C(N)O2 (configuration not stated)	inactive
Cc1ccnc(SCC(=O)c2cccs2)n1	inactive
O=C(CSc1ncccn1)N/N=C/c1cccs1	inactive
COc1ccccc1N1CCN(CC(=O)Nc2ccc3c(c2)OCCO3)CC1	inactive
COc1cc(NC2c3ccccc3C(=O)N2Cc2ccc3c(c2)OCO3)cc(OC)c1OC (configuration not stated)	inactive
COc1ccc(C(=O)NC(C(=O)NCc2ccccn2)C(C)C)cc1 (configuration not stated)	inactive
COc1cccc(C(=O)NCCS(=O)(=O)NCc2ccccn2)c1	inactive
Cc1nn2c(SCC(=O)c3cccs3)cc(C(C)(C)C)nc2c1-c1ccccc1	inactive
O=c1[nH]c(-c2ccccn2)nc2ccccc12	inactive

SMILES	outcome
CC1=NCC(C)c2c1[nH]c1ccccc21 (configuration not stated)	inactive
COC(=O)c1sccc1NC(=O)c1ccc2c(c1)OCO2	inactive
O=C(CNC(=O)c1ccccc1)NC1(C(=O)NC2CCCC2)CCCCC1	inactive
COc1ccc(Cl)cc1C(=O)NCCN(C)C	inactive
CCCCN1C(=O)C(CC(=O)NCC)SC1=Nc1ccccc1 (configuration not stated)	inactive
C=C1CSc2nc(=O)c3c4c(sc3n21)CCCC4	inactive
COc1ccc(CCNC(=O)CN2CCOc3ccccc32)cc1OC	inactive
COC(c1ccccc1)c1nnc(CCC(=O)N(C)C(C2CC2)C2CC2)o1 (configuration not stated)	inactive
O=C(CCNC(=O)C1CCN(S(=O)(=O)c2ccc(F)cc2)CC1)Nc1nccs1	inactive
O=C(Nc1ccccc1F)C1CCN(C(=O)Cc2ccccc2)CC1	inactive
O=C(CCC(=O)Nc1ccccc1)N/N=C/c1ccncc1	inactive
CC(=O)Nc1ccc(NC(=O)CSc2ccccn2)cc1	inactive
C/C=C(/C)C(=O)Nc1cccc(C2=NOC3(C2)C[C@H](C(N)=O)N(C(=O)c2ccc(Cl)cc2)C3)c1 (some centres not stated)	inactive
Cc1nc2ccc(NC(=O)C3CCN(S(=O)(=O)c4cccs4)CC3)cc2s1	inactive
Cc1ccc(S(=O)(=O)N2CCC(C(=O)Nc3nnc(C)s3)CC2)cc1	inactive
Cc1noc(C)c1COc1ccccc1C(=O)NC1CCC(C)CC1 (configuration not stated)	inactive
N#Cc1cccc(C(=O)OCC(=O)NCc2ccco2)c1	inactive
CS(=O)(=O)N(CC(=O)NC1CCCC1)c1cccc(F)c1	inactive
Cc1cccc(N(CC(=O)NC(C)(C)C)C(=O)CCC(=O)Nc2nccs2)c1	inactive
O=c1cc(O)nc[nH]1	inactive
CCOc1cc(C(=O)N2CCCN(C)CC2)cc(OCC)c1OCC	inactive
O=C(Cn1cc2c(n1)CCCCC2)N1CCc2ccccc2C1	inactive

SMILES	outcome
COc1ccc(CN(C(=O)/C=C/c2ccccc2Cl)C2CCS(=O)(=O)C2)cc1 (configuration not stated)	inactive
Cn1c(-c2ccccc2)cnc1SCc1nc2ccccc2c(=O)[nH]1	inactive
CCOC(=O)c1c(NC(=O)CSc2n[nH]c(CNc3ccccc3)n2)sc(C)c1C	inactive
Cc1nn2c(COc3ccc(NC(=O)c4ccccc4Cl)cc3)nnc2c2ccccc12	inactive
COc1ccc(NC(=O)c2ccc(Oc3ncccn3)cc2)cc1	inactive
CCn1ccnc1CN(C)C(=O)c1cc(COc2ccc(Cl)cc2OC)on1	inactive
COc1ccc(NC(=O)Cn2ncc(Cl)c(Cl)c2=O)cc1S(=O)(=O)N1CCOCC1	inactive
COc1ccccc1OCCNC(=O)Cc1ccc(S(=O)(=O)N2CCOCC2)s1	inactive
CCN(CC(=O)NCc1ccc(F)cc1)CC(=O)Nc1ccc(S(=O)(=O)N2CCCC2)cc1	inactive
O=C(CSc1nc(O)c(Cc2ccccc2F)c(=O)[nH]1)N1CCCCCC1	inactive
COc1ccc(-c2csc(NC(=O)C3COc4ccccc4O3)n2)cc1OC (configuration not stated)	inactive
COc1ccc2c(c1)c(C(O)CN1CCC(Cc3ccccc3)CC1)c(C)n2C (configuration not stated)	inactive
Cc1c(Nc2ncnc3c2cnn3-c2ccccc2)c(=O)n(-c2ccccc2)n1C	inactive
O=C(CN1CCN(c2ccc(O)cc2)CC1)Nc1ccc2c(c1)OCCO2	inactive
COc1ccc(S(=O)(=O)N2CCOCC2)cc1NC(=O)c1ccc2c(c1)OCO2	inactive
CCOc1ccc(S(=O)(=O)N2CCCCC2)cc1NC(=O)CN1C(=O)NC(CC)(c2ccccc2)C1=O (configuration not stated)	inactive
Cc1cc(C)c(C(N)=O)c(Nc2ccc3c(c2)OCCO3)n1	inactive
CCN(CC)CCn1c(=N)n(CC(O)COc2cccc(C)c2)c2ccccc21 (configuration not stated)	inactive
Cc1ccc(CC(=O)NCCS(=O)c2ccc(Cl)cc2)cc1 (configuration not stated)	inactive
O=C(CN1CCN(Cc2ccc(Cl)cc2)CC1)N/N=C/c1c[nH]c2ccccc12	inactive
CCOC(=O)[C@H]1[C@H]2COc3ccc(OC)cc3[C@H]2N2C(=O)CN(Cc3ccccc3)C(=O)[C@@]12C	inactive
O=C(CSc1nccc(=O)[nH]1)c1cc2ccccc2o1	inactive

SMILES	outcome
Cc1ccc(S(=O)(=O)N2CCOCC2)cc1NC(=O)c1cc2ccccc2oc1=O	inactive
CC(O/N=C/c1ccc(OC(F)F)cc1)C(=O)Nc1cccc(S(=O)(=O)N2CCOCC2)c1 (configuration not stated)	inactive
COc1ccc(N2CCN(C3CC(=O)N(c4ccc5c(c4)OCCO5)C3=O)CC2)cc1 (configuration not stated)	inactive
CCOC(=O)C1=C(C)Nc2ncnn2C1c1cc(Br)ccc1F (configuration not stated)	inactive
COC(=O)c1ccc(NC(=O)N2CCC(O)(c3cccnc3)CC2)cc1	inactive
CC(=O)Nc1sc(NC(=O)c2ccccc2)nc1-c1cccs1	inactive
Cc1ccc(C(=O)Nc2nc(C)c(C(=O)Nc3ccc4c(c3)CCC4)s2)cc1	inactive
CCCN(C(=O)Cn1c(C(F)(F)F)nc2ccccc21)C1CCS(=O)(=O)C1 (configuration not stated)	inactive
CC(C)=CCC/C(C)=C/CNC(=O)C[C@H]1C[C@H](C(=O)N2CCOCC2)[C@@]2(C)c3[nH]c4ccc(Cl)cc4c3CCN2C1=O	inactive
CC(=O)CSc1ncnc2sc3c(c12)CCC(C)C3 (configuration not stated)	inactive
CCOCCCNC(=O)c1ccc(Cn2c(=S)[nH]c3c([nH]c4ccc(OC)cc43)c2=O)cc1	inactive
CCOC(=O)Cc1c[nH]c2ccc([N+](=O)[O-])cc12	inactive
O=C(NCc1ccccc1)c1ccc(F)c(F)c1	inactive
O=C(Nc1ccccc1Oc1ccccc1)c1ccc(Br)o1	inactive
CN(CC(=O)NCc1cccnc1)S(=O)(=O)c1ccccc1	inactive
O=C(N/C(=C/c1ccccc1)C(=O)N1CCCCC1)c1ccc(Br)o1	inactive
O=C(CSc1ncnc2nc[nH]c12)c1ccc2ccccc2c1	inactive
O=C1NC(=O)C(c2ccccc2)(c2ccccc2)N1	inactive
CCN(CC)CC(=O)Nc1ccc(C)cc1C(=O)c1ccccc1	inactive
COc1cc(OC)cc(C(=O)N(CN2CCCC2=O)c2ccccc2OC)c1	inactive
CC(C)(C)NC(=O)C[C@H]1C[C@H](C(=O)N2CCOCC2)[C@@]2(CCC3CCCC3)c3[nH]c4cc(-c5ccco5)ccc4c3CCN2C1=O	inactive
CC(C)[C@@H](C(=O)N1CCNCC1)n1cc(CCO)nn1	inactive

SMILES	outcome
Cc1nc(N)nc(Cl)c1Cc1ccc(Cl)cc1	inactive
COc1cccc(COC(=O)C2CC(=O)N(Cc3ccco3)C2)c1OC (configuration not stated)	inactive
CC(NC(=O)Nc1nccs1)(C(F)(F)F)C(F)(F)F	inactive
NC(=O)c1ccccc1NC(=O)COc1ccc2c(c1)OCO2	inactive
COC(=O)c1cnc(NNS(=O)(=O)c2ccc(C(F)(F)F)cc2)nc1C(F)(F)F	inactive
COCn1c(-c2cccc(Br)c2)nc2ccccc21	inactive
CNC(=O)C1CCN(S(=O)(=O)c2c(C)noc2/C=C/c2cccc(OC)c2)CC1	inactive
O=C(c1ccc2nc[nH]c2c1)N1CCN(c2ncc(C(F)(F)F)cc2Cl)CC1	inactive
Cc1ccc(NC(=O)c2cccs2)cc1S(=O)(=O)Nc1cccc(Cl)c1	inactive
O=C1c2ccccc2CC1Sc1nnc(-c2ccncc2)o1 (configuration not stated)	inactive
CC1=CC(=O)[C@@H](O)[C@@H](c2ccccc2Br)N1C	inactive
COc1ccc(NC(=O)CC2(CC(=O)O)CCCC2)cn1	inactive
COc1ccc2[nH]c(C(=O)N(C)c3ccc(F)cc3F)cc2c1	inactive
COc1cccc(NC(=O)CSc2nc3ccccc3c(=O)n2CCCC(=O)NCC2CCCO2)c1 (configuration not stated)	inactive
O=C(CSc1cn(CCNC(=O)c2c(F)cccc2F)c2ccccc12)NCC1CCCO1 (configuration not stated)	inactive
C=CCn1c(C)cc(C(=O)CSc2nnc3c(Cl)cc(Cl)cn23)c1C	inactive
CCN(C1CCS(=O)(=O)C1)S(=O)(=O)c1cc(C)ccc1C (configuration not stated)	inactive
Fc1ccc(-n2c(-c3ccc4ccccc4n3)n[nH]c2=S)cc1Cl	inactive
C=CCOc1cccc(C(=O)N2CCCC(CCC(=O)NCc3ccccc3F)C2)c1 (configuration not stated)	inactive

— PubChem BioAssay AID504843 (Broad Institute, 2011)
